An excerpt weighted towards active compounds, which were near 1.2% of everything screened.
PriA SSB inh: inhibitors of Klebsiella pneumoniae PriA binding to SSB C-terminal tail, primary screen, biochemical, AlphaScreen. actives 0.6% (n = 430,000). AlphaScreen SSBct-PriA binding, biotinylated peptide. PriA–SSB C-terminal tail interaction (Klebsiella pneumoniae). AID 1272365, 2023. inhibition, % at 33 µM; in the data active = inhibition mostly above about 37%, no sharp cut-off; inactive = mostly below about 20%;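 also: plate controls were negative control peptide for no effect and reference peptide for full effect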
PrPC surface inh: inhibitors of human cell surface prion protein PrPC, primary screen, cell-based, TR-FRET | TR-FRET read-out | actives 0.43% (n = 370,000) | inhibition, % at 13.8 µM; in the data active = inhibition above about 24%; also: 0% = median of the test wells and 100% = reference compound wells
Mtb UGM inh: M. tuberculosis UGM enzyme inhibitors, primary screen, biochemical, fluorescence polarization, single point; purified UGM, fluorescence polarization probe displacement; UDP-galactopyranose mutase (Mycobacterium tuberculosis (strain ATCC 25618 / H37Rv)), …; actives 0.06% (n = 320,000); inhibition, % at 10 µM; in the data active = inhibition above about 10%, passing the limit was not always enough
Rv3671c inh: Rv3671c serine protease inhibitors, primary screen, biochemical, fluorescence polarization, M. tuberculosis H37Rv; inhibition, % at 5.96 µM; actives 0.048% (n = 320,000); in the data active = inhibition above about 38%;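 also: extracellular domain of Rv3671c used as enzyme; 0% = enzyme with DMSO and 100% = no enzyme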
Target sequence (P9WHR9 whole entry, looked up, the tested form may be a part): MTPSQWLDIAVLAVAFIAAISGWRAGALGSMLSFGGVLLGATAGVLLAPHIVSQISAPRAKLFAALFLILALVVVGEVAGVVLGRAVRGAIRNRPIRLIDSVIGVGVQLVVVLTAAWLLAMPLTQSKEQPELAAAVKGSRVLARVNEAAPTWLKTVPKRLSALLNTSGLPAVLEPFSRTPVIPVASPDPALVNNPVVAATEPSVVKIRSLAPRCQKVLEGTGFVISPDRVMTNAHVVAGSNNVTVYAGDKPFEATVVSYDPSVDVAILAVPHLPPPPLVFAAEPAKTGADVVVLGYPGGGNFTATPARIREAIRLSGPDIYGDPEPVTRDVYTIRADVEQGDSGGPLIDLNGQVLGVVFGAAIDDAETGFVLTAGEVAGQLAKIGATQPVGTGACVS
FadD28 binding: inhibitors of FadD28 bisubstrate probe binding, primary screen, biochemical, fluorescence polarization, single point; Mycobacterium tuberculosis FadD28 fatty-acid-AMP ligase; inhibition, % at 12.5 µM; actives 0.22% (n = 360,000); AID 588549, 2011; in the data active = inhibition above about 8.5%, passing the limit was not always enough
PrP 5UTR inh: inhibition of PrP 5' UTR reporter expression | AID 488862, 2010 | actives 0.35% (n = 340,000) | cell-based PrP 5' UTR mRNA reporter, plate reader | inhibition, % (no concentration beside the values); in the data active = inhibition above about 52%; also: 0 = median of the neutral control wells
Active calls of the source: *; nt = no result given; ! = a repeat was not active.

SMILES	PriA SSB inh	PrPC surface inh	Mtb UGM inh	Rv3671c inh	FadD28 binding	PrP 5UTR inh
COc1ccc2c(c1)c1nc3ccccc3nc1n2CC(=O)OC(C)C	-6.3	-1.1	18.7*	3.2	-2.9	-19.9
COc1ccccc1CC(=O)NC1CCC(C)CC1 (centres undefined)	-1.9	-1.8	-0.8	-11.0	1.5	-18.8
NS(=O)(=O)c1ccc(NC(=O)CN2CC(=O)Oc3ccccc32)cc1	94.0*	nt	nt	nt	nt	nt
O=C(CS(=O)(=O)c1ccc(F)cc1)NCCS(=O)(=O)c1ccccc1	58.1*	-0.8	-0.4	-0.4	-0.3	-9.5
Cn1nc(C(=O)Nc2cc(Cl)ccc2N2CCCC2)c2ccccc2c1=O	26.7	6.8	17.0*	-13.1	-2.6	3.8
COc1ccccc1CNc1c(C#N)cnc2ccc(Cl)cc12	-25.0	nt	nt	nt	nt	nt
CCCCn1c(=O)[nH]c2nc3cc(N)ccc3nc2c1=O	-16.7	-27.2	33.2*	9.3	2.7	-43.4
COc1ccccc1Nc1ccc(S(=O)(=O)N2CCCCC2)cc1[N+](=O)[O-]	63.2*	-2.0	0.6	12.0	-1.5	4.6
O=C(Cc1ccc(Cl)cc1)NC[C@@H](c1ccc2c(c1)OCO2)N1CCN(c2ccccc2)CC1	15.0	nt	nt	nt	nt	nt
CC(C)(C)OC(=O)NCc1ccc(CNC(=O)c2nc[nH]c2C(=O)NCc2ccc(CNC(=O)OC(C)(C)C)cc2)cc1	-7.3	0.1	3.3	-25.4	-1.7	-16.6
COc1cc(C)c(C)cc1S(=O)(=O)Nc1ccc2c(c1)N(C(=O)c1ccccc1)CCC2	6.0	nt	nt	nt	nt	nt
O=C(CSc1ccc(-c2ccccn2)nn1)Nc1cccc(F)c1	55.4*	6.6	4.4	-3.1	-0.7	-18.5
c1ccc(Nc2nc(-c3ccccn3)cs2)nc1	150.5*	nt	nt	nt	nt	nt
CC(=O)Nc1ccc2c(O)cc(S(=O)(=O)O)cc2c1	11.7	-7.6	nt	nt	2.5	-15.0
Cc1cc(-c2nnc(NC(=O)C3COc4ccccc4O3)o2)n(C)n1 (centres undefined)	44.0*	nt	nt	nt	nt	nt
CC(=O)N1CCN(c2ccnc3c2c(=O)n(CC(=O)NC(C)(C)C)c(=O)n3C)CC1	-14.0	nt	nt	nt	nt	nt
COc1ccc(OC)c(-c2cc(C(=O)NCCC(O)c3cc(C)oc3C)n(C)n2)c1 (centres undefined)	-30.0	nt	nt	nt	nt	nt
CC(NC(=O)C(=O)NCCC(O)c1cccs1)c1ccccc1 (centres undefined)	-10.0	nt	nt	nt	nt	nt
Oc1c(Br)cc(Br)c(/C=N/n2c(-c3ccccc3)n[nH]c2=S)c1Br	nt	8.9	5.6	-4.0	25.0*	-22.1
O=C(CSC1=NS(=O)(=O)c2cc(Cl)ccc2N1)Nc1ccc2c(c1)OCO2	1.0	nt	nt	nt	nt	nt
COc1ccc2[nH]cc(S(=O)(=O)c3ccc(F)cc3)c(=O)c2c1	104.2*	5.3	1.4	7.2	-3.7	-42.9
CCCc1cc(=O)[nH]c(-n2nc(C)cc2C)n1	12.0	nt	nt	nt	nt	nt
Cc1cc(N=Nc2ccccc2C)ccc1N	81.1*	1.0	0.2	10.9	0.3	-58.6
CC(C)c1ccc(NC(=O)C(=O)C2C(=O)Nc3ccccc32)cc1 (centres undefined)	-15.3	-3.0	-0.5	4.3	14.6*	-9.2
CCOc1cccc(C=NN2C(=O)CSC2=S)c1O	71.0*	nt	nt	nt	nt	nt
SMILES	PriA SSB inh	PrPC surface inh	Mtb UGM inh	Rv3671c inh	FadD28 binding	PrP 5UTR inh
Cc1ccc(-c2cn3cccc(C)c3n2)cc1N	1.0	nt	nt	nt	nt	nt
CC(=O)N(Cc1cc2c(C)cc(C)cc2[nH]c1=O)C1CCCCC1	-5.8	12.1	0.8	-3.0	-2.4	0.3
O=C(CN1C(=O)/C(=C/c2ccco2)SC1=S)Nc1ccc(O)c(C(=O)O)c1	5.3	-6.3	0.7	-4.2	36.3*	3.9
Cc1cc(C)cc(NC2=C(N)C(=O)c3ccccc3C2=O)c1	54.5*	nt	-1.6	-54.0	-2.7	-64.9
O=C(CS(=O)(=O)Cc1ccccc1)Nc1ccc(S(=O)(=O)N2CCCCCC2)cc1	3.4	-1.9	-1.3	-27.8	23.6*	-16.4
c1ccc(CNc2nc3ccccc3n3cnnc23)cc1	104.2*	-1.8	-0.1	5.6	-2.4	-39.4
Cc1nnc(CNC(=O)c2cccc(Oc3ccccn3)c2)o1	-8.0	nt	nt	nt	nt	nt
COc1ccc(NC(=O)CSc2n[nH]c(-c3ccccn3)n2)cc1	67.3*	-1.8	0.2	-7.9	0.1	-10.0
Cc1ccc(Sc2nc(Nc3ccccc3)sc2Sc2ccc(C)cc2)cc1	1.0	nt	nt	nt	nt	nt
CCc1ccc(S(=O)(=O)N=C2C=C(Nc3ccc(O)cc3)C(=O)c3ccccc32)cc1	95.0*	nt	nt	nt	nt	nt
O=C(Cc1ccc(Cl)cc1)Nc1ccc2c(c1)CCC(=O)N2	-10.0	nt	nt	nt	nt	nt
CCN(CC)c1ccc(C=NS(=O)(=O)c2ccccc2)cc1	15.0	nt	nt	nt	nt	nt
CC(C)Nc1nc(NC(C)C)nc(N(C)N)n1	65.3*	3.6	-2.9	-11.9	-2.9	-4.2
COc1ccc(/C=C2\C(=O)N(c3c(Cl)cc(Cl)cc3Cl)N=C2NC(=O)c2cccc([N+](=O)[O-])c2)cc1	-4.2	nt	-1.3	-6.2	8.4*	-8.7
O=C(Nc1nc(-c2ccccc2)cs1)c1ccccc1[N+](=O)[O-]	84.4*	nt	nt	nt	nt	nt
N#Cc1nc(COc2ccccc2F)oc1N1CCCCCC1	4.1	0.5	-0.9	-2.7	-2.5	-0.3
Cc1ccc(-c2cnc(-c3ccncc3)o2)cc1	-9.6	0.7	2.3	-3.9	-2.5	-40.5
O=C(CN1C(=O)/C(=C/c2ccco2)SC1=S)Nc1ccc(C(=O)O)c(O)c1	10.6	-6.4	0.7	-10.6	23.1*	-6.9
Cc1nc(N2CCC(NC(=O)C(C)Oc3cccc(Cl)c3)CC2)cc(C(F)(F)F)n1 (centres undefined)	-15.0	nt	nt	nt	nt	nt
CC1CCN(S(=O)(=O)c2ccc3c(c2)oc(=O)n3CC(=O)N2c3ccccc3CC2C)CC1 (centres undefined)	98.1*	0.1	0.1	-28.7	-0.4	-4.9
COc1ccccc1C(C)Nc1ccc(S(=O)(=O)N2CCCC2)cc1[N+](=O)[O-] (centres undefined)	48.0	nt	nt	nt	nt	nt
O=S(=O)(O)c1cc(O)c2ccc(Nc3ccccc3)cc2c1	10.9	-5.8	nt	nt	24.1*	-10.4
Nc1nnc(SCC(=O)c2ccc(Cl)s2)s1	6.0	nt	nt	nt	nt	nt
CCCCCCCCCC(=O)N[C@H](CN1CCOCC1)[C@H](O)c1ccccc1	-11.5	5.1	-3.3	3.9	-4.1	-43.0
CCN(CC)S(=O)(=O)c1ccc(Cl)c(C(=O)Nc2ccc(Cl)cc2[N+](=O)[O-])c1	42.8*	11.5	2.5	-3.6	-3.8	-15.6
O=C(O)CCCCCN1C(=O)/C(=C\c2ccc(-c3ccc(Cl)cc3)o2)SC1=S	-7.0	5.2	-4.2	-1.1	1.4	-28.0
CN(C(=O)COC(=O)c1cnc(Cl)c(Cl)c1)C1CCS(=O)(=O)C1 (centres undefined)	-2.2	6.1	-1.2	0.7	-2.9	-38.0
O=C(Nc1nc(-c2ccccn2)cs1)c1ccccc1[N+](=O)[O-]	105.0*	nt	nt	nt	nt	nt
CN1CCN(c2ccc([N+](=O)[O-])c3cccnc23)CC1	26.3	-49.0	-1.1	-2.6	-0.9	-6.8

Assay outcomes (PubChem BioAssay)
